# Test results taken from the supplement of paper PMC12645437, “Orthogonal IMiD-Degron Pairs Induce Selective Protein Degradation in Cells” (ACS Chemical Biology, 2025).
# Whole data set: some 8,300 sequences, median “log2 fold change of degron read counts, EGFP-low vs EGFP+ sorted cells (limma voom), compound-induced degradation” near -1.1, cut for the highest 2% near 3.2. The sample as a whole holds a higher share of the highest values than the screen did.
# T1: CRBN, Q96SW2
# T1 chain: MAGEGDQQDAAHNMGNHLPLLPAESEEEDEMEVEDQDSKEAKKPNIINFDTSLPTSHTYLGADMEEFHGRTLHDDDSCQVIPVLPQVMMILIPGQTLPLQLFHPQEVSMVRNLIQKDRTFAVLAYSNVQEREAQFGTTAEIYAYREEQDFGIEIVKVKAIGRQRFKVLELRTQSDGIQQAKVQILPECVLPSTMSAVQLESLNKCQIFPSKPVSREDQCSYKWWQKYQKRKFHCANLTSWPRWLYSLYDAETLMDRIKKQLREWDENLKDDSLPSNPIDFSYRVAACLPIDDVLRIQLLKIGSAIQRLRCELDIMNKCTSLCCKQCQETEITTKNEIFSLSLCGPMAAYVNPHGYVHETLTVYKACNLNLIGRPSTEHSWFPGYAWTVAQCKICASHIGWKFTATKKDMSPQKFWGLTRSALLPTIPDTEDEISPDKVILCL
# B1: 46F_47L_49D_50V_52G_53A_54Y_55F_67L_, Q9UKT9 (peptide)
# chain: FLCDVCGAYFTQKGNLLRHIKL
# B2: 46F_47S_49N_50V_52G_53A_54R_55F_67L_, Q9UKT9 (peptide)
# chain: FSCNVCGARFTQKGNLLRHIKL
# B3: 46F_47R_49N_50Q_52G_53A_54S_55F_67L_, Q9UKT9 (peptide)
# chain: FRCNQCGASFTQKGNLLRHIKL
# B4: 46F_47D_49E_50I_52G_53R_54E_55F_67L_, Q9UKT9 (peptide)
# chain: FDCEICGREFTQKGNLLRHIKL
# B5: 46F_47H_49N_50V_52G_53A_54Q_55F_67L_, Q9UKT9 (peptide)
# chain: FHCNVCGAQFTQKGNLLRHIKL
# B6: 46F_47C_49P_50I_52G_53H_54N_55F_67L_, Q9UKT9 (peptide)
# chain: FCCPICGHNFTQKGNLLRHIKL
# B7: 46F_47Y_49E_50Q_52G_53A_54H_55F_67L_, Q9UKT9 (peptide)
# chain: FYCEQCGAHFTQKGNLLRHIKL
# B8: 46F_47Q_49P_50I_52G_53A_54N_55F_67L_, Q9UKT9 (peptide)
# chain: FQCPICGANFTQKGNLLRHIKL
# B9: 46F_47L_49P_50I_52G_53A_54N_55F_67L_, Q9UKT9 (peptide)
# chain: FLCPICGANFTQKGNLLRHIKL
# B10: 46F_47T_49P_50I_52G_53A_54N_55F_67L_, Q9UKT9 (peptide)
# chain: FTCPICGANFTQKGNLLRHIKL
# B11: 46F_47N_49P_50I_52G_53A_54N_55F_67L_, Q9UKT9 (peptide)
# chain: FNCPICGANFTQKGNLLRHIKL
# B12: 46F_47M_49P_50I_52G_53A_54N_55F_67L_, Q9UKT9 (peptide)
# chain: FMCPICGANFTQKGNLLRHIKL
# B13: 46F_47V_49P_50I_52G_53A_54N_55F_67L_, Q9UKT9 (peptide)
# chain: FVCPICGANFTQKGNLLRHIKL
# B14: 46F_47E_49P_50I_52G_53A_54N_55F_67L_, Q9UKT9 (peptide)
# chain: FECPICGANFTQKGNLLRHIKL
# B15: 46F_47D_49P_50I_52G_53A_54N_55F_67L_, Q9UKT9 (peptide)
# chain: FDCPICGANFTQKGNLLRHIKL
# B16: 46F_47R_49P_50I_52G_53A_54N_55F_67L_, Q9UKT9 (peptide)
# chain: FRCPICGANFTQKGNLLRHIKL
# B17: 46F_47F_49P_50I_52G_53A_54N_55F_67L_, Q9UKT9 (peptide)
# chain: FFCPICGANFTQKGNLLRHIKL
# B18: 46F_47Y_49P_50I_52G_53A_54N_55F_67L_, Q9UKT9 (peptide)
# chain: FYCPICGANFTQKGNLLRHIKL
# B19: 46F_47S_49P_50I_52G_53A_54N_55F_67L_, Q9UKT9 (peptide)
# chain: FSCPICGANFTQKGNLLRHIKL
# Biological target: T1, CRBN, Q96SW2
# Assay: log2 fold change of degron read counts, EGFP-low vs EGFP+ sorted cells (limma voom), compound-induced degradation; higher = more compound-induced degradation of the degron-EGFP fusion; degrons are variants of IKZF1/3 zinc finger 2; compound dose not given here
# Conditions: Jurkat, 18 h
# [1] = compound: compound 19 (5-tert-butyl-thalidomide)
# [2] = compound: compound 22 (5-morpholino-thalidomide)
# [3] = compound: compound 33 (diphenyl IMiD analogue)
# 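Further: pooled lentiviral library of zinc finger degron-EGFP fusions in mCherry-positive Jurkat cells, FACS-sorted after compound exposure, with degron abundance counted by next-generation sequencing.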
Sequence,log2 fold change of degron read counts [1],log2 fold change of degron read counts [2],log2 fold change of degron read counts [3],log2 fold change of degron read counts (compound: thalidomide)
B1,-2.05,-2.41,-1.49,-1.52
B2,0.49,0.453,-1.03,-0.0608
B3,-1.71,-2.14,-0.702,-1.17
B4,-2.21,-2.29,-2.42,-2.31
B5,-0.612,0.00036,0.0621,-0.871
B6,-2.22,-2.17,-1.7,-1.28
B7,-0.125,0.783,0.184,-1.6
B8,0.555,2.18,2.19,3.58
B9,0.744,0.272,1.69,1.77
B10,0.0113,2.63,1.93,2.85
B11,2.14,0.903,0.95,0.651
B12,-0.073,1.2,2.87,1.98
B13,0.327,2.63,1.9,2.81
B14,0.136,-0.0311,2.92,3.27
B15,2.63,0.285,2.3,2.15
B16,-0.337,-0.426,1.12,1.57
B17,2.81,3.66,1.86,1.33
B18,3.19,3.46,2.38,1.52
B19,2.46,1.78,1.97,1.54
